In PubChem BioAssay AID1159580 (chemical genetic matrix, 2015):
Values joined by “and” are separate entries in the source; they are usually repeats but may differ in a detail not shown here. Equal entries are not always repeated. Out of some 5,500 compounds screened, about 2,000 (36%) were called active. Roughly 18% stayed inconclusive and do not appear here. No stated cut-off is given here; in the data, active means normalized growth mostly below about 0.91 (no sharp cut-off); inconclusive means no clear call, values can overlap the other calls; inactive means mostly above about 0.92. This is one part of the list. Some structures have more than one record in an assay (separate samples or runs), and their calls can disagree.

Experiment: chemical genetic growth profiling, strain panel (AID 1159580);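 further: tested at 20 µM; growth read once vehicle control cultures reached saturation at 30 °C; 1 = growth at the plate median or of vehicle wells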
Settings: growth OD

Measured: normalized growth

Cc1cc2c(C(C)C)c(O)c(O)c(C=O)c2c(O)c1-c1c(C)cc2c(C(C)C)c(O)c(O)c(C=O)c2c1O
0.842 (active) and 0.958 (inactive): S. cerevisiae deletion strains, locus YPR167C, strain met16, stronger effect = lower value
0.878 (active) and 0.941 (inactive): S. cerevisiae deletion strains, locus YMR129W, stronger effect = lower value
inactive: S. cerevisiae deletion strains, locus YJR066W, strain TOR1, stronger effect = lower value 0.993 | S. cerevisiae deletion strains, locus YJR075W, strain HOC1, stronger effect = lower value 0.907 | S. cerevisiae deletion strains, locus YKL068W, stronger effect = lower value 1.04 | S. cerevisiae deletion strains, locus YKR091W, strain srl3, stronger effect = lower value 0.935 and 0.943 | S. cerevisiae deletion strains, locus YLR102C, strain apc9, stronger effect = lower value 0.992 and 1.01 | S. cerevisiae deletion strains, locus YLR113W, strain HOG1, stronger effect = lower value 0.952 | S. cerevisiae deletion strains, locus YMR078C, strain ctf18, stronger effect = lower value 0.974 and 0.987 | S. cerevisiae deletion strains, locus YNL183C, strain NPR1, stronger effect = lower value 0.984 | S. cerevisiae deletion strains, locus YNL250W, strain rad50, stronger effect = lower value 0.961 and 0.957 | S. cerevisiae deletion strains, locus YNL271C, strain bni1, stronger effect = lower value 0.969 and 0.96 | S. cerevisiae deletion strains, locus YNL298W, strain CLA4, stronger effect = lower value 0.959 and 0.985 | S. cerevisiae deletion strains, locus YOL012C, strain htz1 0.315 and 0.44 | S. cerevisiae deletion strains, locus YOR136W, strain idh2, stronger effect = lower value 0.969 and 0.986 | S. cerevisiae deletion strains, locus YOR231W, strain MKK1, stronger effect = lower value 1.01 | S. cerevisiae deletion strains, locus YOR316C, strain cot1, stronger effect = lower value 0.967 and 1 | S. cerevisiae deletion strains, locus YPL256C, strain CLN2, stronger effect = lower value 0.973 | S. cerevisiae deletion strains, locus YPR119W, strain clb2, stronger effect = lower value 0.983 and 1.02 | S. cerevisiae deletion strains, locus YPR141C, strain kar3, stronger effect = lower value 0.984 and 0.991 | S. cerevisiae deletion strains, locus YPR163C, strain tif3, stronger effect = lower value 0.932 and 1.02
0.824 (active) and 0.908 (inactive): S. cerevisiae deletion strains, locus YMR125W, strain sto1, stronger effect = lower value
0.859 (active) and 0.978 (inactive): S. cerevisiae deletion strains, locus YOR144C, strain elg1, stronger effect = lower value
0.202 (active) and 0.679 (inactive): S. cerevisiae deletion strains, locus YLR039C, strain RIC1, stronger effect = lower value
0.354 (active) and 0.699 (inactive): S. cerevisiae deletion strains, locus YMR307W, strain GAS1, stronger effect = lower value
0.912 (active) and 0.957 (inactive): S. cerevisiae deletion strains, locus YPL241C, strain CIN2, stronger effect = lower value
0.92 (active) and 0.959 (inactive): S. cerevisiae deletion strains, locus YLL041C, strain sdh2, stronger effect = lower value
0.846 (active) and 0.936 (inactive): S. cerevisiae deletion strains, locus YPL240C, strain hsp82, stronger effect = lower value
0.928 (active) and 0.994 (inactive): S. cerevisiae deletion strains, locus YML124C, strain tub3, stronger effect = lower value
0.804 (active) and 0.984 (inactive): S. cerevisiae deletion strains, locus YNL307C, strain MCK1, stronger effect = lower value
0.664 (active) and 0.912 (inactive): S. cerevisiae deletion strains, locus YOR184W, strain ser1, stronger effect = lower value
0.679 (active) and 0.959 (inactive): S. cerevisiae deletion strains, locus YNR052C, strain pop2, stronger effect = lower value
0.56 (active) and 0.883 (inactive): S. cerevisiae deletion strains, locus YNL128W, strain TEP1, stronger effect = lower value
0.486 (active) and 0.903 (inactive): S. cerevisiae deletion strains, locus YLR418C, strain cdc73, stronger effect = lower value
0.872 (active) and 0.991 (inactive): S. cerevisiae deletion strains, locus YOL147C, strain pex11, stronger effect = lower value
0.708 (active) and 0.956 (inactive): S. cerevisiae deletion strains, locus YLR371W, strain rom2, stronger effect = lower value
0.855 (active) and 0.958 (inactive): S. cerevisiae deletion strains, locus YML032C, strain rad52, stronger effect = lower value
0.888 (active) and 0.949 (inactive): S. cerevisiae deletion strains, locus YKR026C, strain gcn3, stronger effect = lower value
0.207 (active) and 0.653 (inactive): S. cerevisiae deletion strains, locus YLR262C, strain YPT6, stronger effect = lower value
0.86 (active) and 0.906 (inactive): S. cerevisiae deletion strains, strain wtn01, stronger effect = lower value
active: S. cerevisiae deletion strains, locus YKL009W, strain mrt4, stronger effect = lower value 1.52 [resistant] | S. cerevisiae deletion strains, locus YKL085W, strain MDH1 (second series), stronger effect = lower value 1.08 [resistant] and 1.1 [resistant] | S. cerevisiae deletion strains, locus YKL085W, strain MDH1, stronger effect = lower value 1.08 [resistant] and 1.1 [resistant] | S. cerevisiae deletion strains, locus YKL160W, strain elf1, stronger effect = lower value 0.832 and 0.809 | S. cerevisiae deletion strains, locus YKL190W, strain CNB1, stronger effect = lower value 0.663 and 0.868 | S. cerevisiae deletion strains, locus YKR001C, strain vps1, stronger effect = lower value 0.486 and 0.887 | S. cerevisiae deletion strains, locus YLL001W, strain dnm1, stronger effect = lower value 0.724 and 0.801 | S. cerevisiae deletion strains, locus YLL026W, stronger effect = lower value 0.904 and 0.838 | S. cerevisiae deletion strains, locus YLR027C, strain aat2, stronger effect = lower value 0.78 and 0.81 | S. cerevisiae deletion strains, locus YLR058C, strain SHM2, stronger effect = lower value 0.685 and 0.764 | S. cerevisiae deletion strains, locus YLR221C, strain rsa3, stronger effect = lower value 0.751 and 0.818 | S. cerevisiae deletion strains, locus YLR258W, strain gsy2, stronger effect = lower value 0.855 and 0.839 | S. cerevisiae deletion strains, locus YLR262C, strain YPT6 (second series), stronger effect = lower value 0.216 and 0.179 | S. cerevisiae deletion strains, locus YLR268W, strain sec22, stronger effect = lower value 0.599 and 0.847 | S. cerevisiae deletion strains, locus YLR320W, strain mms22, stronger effect = lower value 0.684 and 0.651 | S. cerevisiae deletion strains, locus YLR330W, strain CHS5, stronger effect = lower value 0.675 and 0.883 | S. cerevisiae deletion strains, locus YLR342W, strain FKS1, stronger effect = lower value 0.675 and 0.786 | S. cerevisiae deletion strains, locus YLR357W, strain rsc2, stronger effect = lower value 0.649 and 0.719 | S. cerevisiae deletion strains, locus YLR370C, strain arc18, stronger effect = lower value 0.687 and 0.765 | S. cerevisiae deletion strains, locus YLR384C, strain iki3, stronger effect = lower value 0.809 and 0.889 | S. cerevisiae deletion strains, locus YML016C, strain PPZ1, stronger effect = lower value 0.73 and 0.831 | S. cerevisiae deletion strains, locus YML120C, strain ndi1, stronger effect = lower value 0.721 and 0.719 | S. cerevisiae deletion strains, locus YMR058W, strain fet3, stronger effect = lower value 0.101 and 0.125 | S. cerevisiae deletion strains, locus YMR205C, strain PFK2, stronger effect = lower value 0.63 and 0.655 | S. cerevisiae deletion strains, locus YMR223W, strain ubp8, stronger effect = lower value 0.796 and 0.898 | S. cerevisiae deletion strains, locus YMR231W, strain pep5, stronger effect = lower value 0.434 and 0.295 | S. cerevisiae deletion strains, locus YNL067W, strain RPL9B, stronger effect = lower value 0.773 and 0.808 | S. cerevisiae deletion strains, locus YNL071W, strain lat1, stronger effect = lower value 0.86 and 0.835 | S. cerevisiae deletion strains, locus YNL153C, strain GIM3, stronger effect = lower value 0.742 and 0.767 | S. cerevisiae deletion strains, locus YNL209W, strain ssb2, stronger effect = lower value 0.527 and 0.542 | S. cerevisiae deletion strains, locus YNL233W, strain BNI4, stronger effect = lower value 0.796 and 0.835 | S. cerevisiae deletion strains, locus YNL322C, strain KRE1 (second series), stronger effect = lower value 0.875 and 0.9 | S. cerevisiae deletion strains, locus YNL322C, strain KRE1, stronger effect = lower value 0.832 | S. cerevisiae deletion strains, locus YNR049C, strain mso1, stronger effect = lower value 0.854 and 0.889 | S. cerevisiae deletion strains, locus YOL006C, strain TOP1, stronger effect = lower value 0.436 | S. cerevisiae deletion strains, locus YOR001W, strain rrp6, stronger effect = lower value 0.764 and 0.819 | S. cerevisiae deletion strains, locus YOR061W, strain CKA2, stronger effect = lower value 0.653 and 0.79 | S. cerevisiae deletion strains, locus YOR069W, strain VPS5, stronger effect = lower value 0.799 and 0.9 | S. cerevisiae deletion strains, locus YOR070C, strain gyp1, stronger effect = lower value 0.893 and 0.784 | S. cerevisiae deletion strains, locus YOR080W, strain dia2, stronger effect = lower value 0.755 and 0.812 | S. cerevisiae deletion strains, locus YOR083W, strain WHI5, stronger effect = lower value 0.806 and 0.808 | S. cerevisiae deletion strains, locus YOR106W, strain vam3, stronger effect = lower value 0.537 and 0.567 | S. cerevisiae deletion strains, locus YOR265W, strain rbl2, stronger effect = lower value 0.808 and 0.842 | S. cerevisiae deletion strains, locus YOR270C, strain vph1, stronger effect = lower value 0.231 and 0.311 | S. cerevisiae deletion strains, locus YOR290C, strain snf2, stronger effect = lower value 0.525 and 0.627 | S. cerevisiae deletion strains, locus YPL051W, strain arl3, stronger effect = lower value 0.51 and 0.436 | S. cerevisiae deletion strains, locus YPL078C, strain atp4, stronger effect = lower value 0.715 and 0.778 | S. cerevisiae strains, strain wild type, stronger effect = lower value 0.809
0.545 (active) and 0.811 (inactive): S. cerevisiae deletion strains, locus YLR342W, strain FKS1 (second series), stronger effect = lower value
0.892 (inactive) and 0.886 (active): S. cerevisiae deletion strains, locus YNL248C, strain rpa49, stronger effect = lower value
0.798 (active) and 0.905 (inactive): S. cerevisiae deletion strains, locus YPL106C, strain sse1, stronger effect = lower value
